In test [1] the target is human Androgen Receptor (AR), AR (gene 367) (UniProt P10275). As to the kind of experiment: NVS_NR_hAR: NovaScreen (NVS) Nuclear Receptor Binding Assay for human Androgen Receptor (AR) (AID 2283332). Summed up: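 Actives from a duplicate 25 uM single-point screen went on to concentration series. Read-out after 20 h was scintillation counting of displaced radioligand in LnCAP extract, with DMSO as baseline.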

The target in test [2] is rat Glycine Receptor, Strychnine-sensitive (GlyRStrySens), Glra1 (gene 25674) (UniProt P07727). As to the kind of experiment: NVS_LGIC_rGlyRStrySens: NovaScreen (NVS) Ligand-Gated Ion Channel Assay for rat Glycine Receptor, Strychnine-sensitive (GlyRStrySens) (AID 2283341). The method in brief:
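Radioligand displacement on rat spinal cord membranes, 1 hr, filter scintillation read-out. Single-concentration duplicate screen at 25 uM; chemicals meeting threshold (e.g., 30% inhibition) rerun in concentration-response up to 50 uM. Loss of binding fitted versus DMSO.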

The target in test [3] is bovine Gamma-Aminobutyric Acid Type A Receptor Agonist (GABAR Agonist), GABRA1 (gene 780973) (UniProt P08219). As to the kind of experiment: NVS_LGIC_bGABAR_Agonist: NovaScreen (NVS) Ligand-Gated Ion Channel Assay for bovine Gamma-Aminobutyric Acid Type A Receptor Agonist (GABAR Agonist) (AID 2283338). The method in brief:
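Radioligand binding to bovine cerebellar membranes in agonist format, read by filter-based scintillation counting after 1 h. Primary screen in duplicate at 25 uM, with actives followed in concentration series. Gain of signal versus DMSO.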

Test [4] addresses Estrogen receptor (Homo sapiens) (UniProt P03372). As to the kind of experiment: OT_ER_ERaERa_1440: Odyssey Thera (OT) 24-hour HEK293T Protein-Complementation Assay for Estrogen Receptor-alpha/-alpha Homodimer (AID 2283349).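 Note: hits raise fluorescence above DMSO for agonists and antagonists alike.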 Summed up: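 Stably transfected HEK293T; ERα LBD homodimer PCA. 24 h dosing, fluorescence intensity read, gain-of-signal vs DMSO.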
Test [5] has the same target. As to the kind of experiment: OT_ER_ERaERa_0480: Odyssey Thera (OT) 8-hour HEK293T Protein-Complementation Assay for Estrogen Receptor-alpha/-alpha Homodimer (AID 2283351).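 Note: rise in fluorescence from reassembled reporter fragments on ERα LBD homodimer in nucleus or whole cell.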 Summed up:
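Measures ERα LBD (aa 310-547) homodimer complementation in stably transfected HEK293T at 8 h post-dose, with fluorescence intensity quantified on a laser scanning cytometer relative to DMSO controls.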

The target of test [6] is Estrogen receptor (Homo sapiens) + Estrogen receptor beta (Homo sapiens) (UniProt P03372+Q92731). The test can be described thus: OT_ER_ERaERb_0480: Odyssey Thera (OT) 8-hour HEK293T Protein-Complementation Assay for Estrogen Receptor-alpha/-beta Heterodimer (AID 2283352). Summed up: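 Compound added to HEK293T cells carrying split-reporter-tagged ER-alpha and ER-beta LBDs, incubated 8 hours, then imaged by laser scanning cytometer. Signal rise in nucleus, or nucleus and cytoplasm, over vehicle was fitted in the positive direction.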

The target in test [7] is bovine Estrogen Receptor (ER), ESR1 (gene 407238) (UniProt P49884). As to the kind of experiment: NVS_NR_bER: NovaScreen (NVS) Nuclear Receptor Binding Assay for bovine Estrogen Receptor (ER) (AID 2283345).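 Note: actives lower the bound radioligand count which means they displace the ER ligand.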 Summed up: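 Bovine uterine membranes; tritiated or iodinated radioligand; competitive displacement; 18 h; scintillation read; DMSO negative control; 25 uM duplicates, then concentration series for actives.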

Test [8] addresses Bile acid receptor (Homo sapiens) (UniProt Q96RI1). As to the kind of experiment: NVS_NR_hFXR_Antagonist: NovaScreen (NVS) Nuclear Receptor Binding Assay for human Farnesoid X Receptor Antagonism (FXR) (AID 2283350). The method in brief: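 Antagonist-format time-resolved FRET binding assay with extracted human receptor protein, read 1 hour after compound addition. Compounds first screened at 25 uM in duplicate, then actives tested in concentration series, with loss of signal relative to DMSO.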

The target of test [9] is human Constitutive Androstane Receptor (CAR), NR1I3 (gene 9970) (UniProt Q14994). The test can be described thus: NVS_NR_hCAR_Antagonist: NovaScreen (NVS) Nuclear Receptor Binding Assay for human Constitutive Androstane Receptor Antagonism (CAR) (AID 2283344). The method in brief: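 Single 25 uM duplicate primary screen, with concentration-series follow-up on actives. Cell-free binding format run in antagonist mode, TR-FRET signal taken 1 h post-dose; activity is signal loss relative to DMSO.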

Test [10] concerns the target chimpanzee Androgen Receptor (AR), AR (gene 747460) (UniProt O97775). The test can be described thus: NVS_NR_cAR: NovaScreen (NVS) Nuclear Receptor Binding Assay for chimpanzee Androgen Receptor (AR) (AID 2283346).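 Note: radioligand displacement from AR measured by scintillation counting in a cell-free assay.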 The method in brief:
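Cell-free radioligand displacement using receptor protein extracted from Sf9/Sf21 cells; bound radioligand measured by scintillation counting 72 hours after chemical dosing. Loss of signal versus DMSO baseline indicates binding; primary screen single-concentration in duplicate at 25 uM, actives followed in concentration series.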

In test [11] the target is Estrogen receptor (Homo sapiens) (UniProt P03372). As to the kind of experiment: NVS_NR_hER: NovaScreen (NVS) Nuclear Receptor Binding Assay for human Estrogen Receptor (ER) (AID 2283348). The method in brief: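 Radiodetection of ligand displacement in a lysate-based, cell-free format using MCF7 extracts, read at 18 hours. Duplicate 25 uM primary testing, then concentration series for actives.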

Among the data in PubChem BioAssay (EPA / NIEHS) are outcome and AC50 values, retold here.

The AC50 is the concentration giving half of the maximal activity seen.

Inconclusive results are not listed. Where a structure was tested more than once in an assay, its records may differ in their call. Calls of active or inactive are those of the source. Rule for the calls: active = hit-call score of the fitted dose curve at least 0.9, where 1 is the maximum; inconclusive = response in the unintended direction; inactive = score below 0.9.

Bile acid receptor (Homo sapiens), sequence (Q96RI1 whole entry, looked up): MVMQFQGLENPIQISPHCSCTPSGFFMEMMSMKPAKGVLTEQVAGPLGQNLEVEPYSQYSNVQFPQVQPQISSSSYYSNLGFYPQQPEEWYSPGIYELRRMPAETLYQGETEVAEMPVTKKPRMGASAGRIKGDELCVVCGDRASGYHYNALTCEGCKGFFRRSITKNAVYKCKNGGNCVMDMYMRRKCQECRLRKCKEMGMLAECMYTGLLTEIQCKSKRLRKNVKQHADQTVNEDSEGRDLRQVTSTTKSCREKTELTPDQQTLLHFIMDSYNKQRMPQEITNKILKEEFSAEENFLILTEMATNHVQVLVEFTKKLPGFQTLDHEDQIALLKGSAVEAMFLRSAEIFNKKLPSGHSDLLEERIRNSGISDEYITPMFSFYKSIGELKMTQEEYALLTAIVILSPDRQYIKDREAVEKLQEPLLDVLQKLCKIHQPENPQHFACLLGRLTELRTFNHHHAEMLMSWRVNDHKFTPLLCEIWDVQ
bovine Gamma-Aminobutyric Acid Type A Receptor Agonist (GABAR Agonist), GABRA1 (gene 780973), sequence (P08219 whole entry, looked up): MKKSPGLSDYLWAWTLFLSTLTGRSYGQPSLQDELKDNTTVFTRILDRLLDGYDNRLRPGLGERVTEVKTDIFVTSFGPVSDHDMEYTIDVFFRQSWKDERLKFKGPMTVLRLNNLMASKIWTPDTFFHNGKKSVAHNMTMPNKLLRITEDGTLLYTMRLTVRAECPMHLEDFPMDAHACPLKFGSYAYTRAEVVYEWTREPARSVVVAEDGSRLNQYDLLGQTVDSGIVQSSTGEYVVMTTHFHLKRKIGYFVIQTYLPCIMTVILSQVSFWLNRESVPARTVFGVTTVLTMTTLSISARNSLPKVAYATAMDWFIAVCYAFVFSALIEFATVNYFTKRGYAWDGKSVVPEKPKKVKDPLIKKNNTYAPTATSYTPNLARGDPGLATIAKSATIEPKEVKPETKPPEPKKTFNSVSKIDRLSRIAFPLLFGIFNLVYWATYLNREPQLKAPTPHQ
chimpanzee Androgen Receptor (AR), AR (gene 747460), sequence (O97775 whole entry, looked up): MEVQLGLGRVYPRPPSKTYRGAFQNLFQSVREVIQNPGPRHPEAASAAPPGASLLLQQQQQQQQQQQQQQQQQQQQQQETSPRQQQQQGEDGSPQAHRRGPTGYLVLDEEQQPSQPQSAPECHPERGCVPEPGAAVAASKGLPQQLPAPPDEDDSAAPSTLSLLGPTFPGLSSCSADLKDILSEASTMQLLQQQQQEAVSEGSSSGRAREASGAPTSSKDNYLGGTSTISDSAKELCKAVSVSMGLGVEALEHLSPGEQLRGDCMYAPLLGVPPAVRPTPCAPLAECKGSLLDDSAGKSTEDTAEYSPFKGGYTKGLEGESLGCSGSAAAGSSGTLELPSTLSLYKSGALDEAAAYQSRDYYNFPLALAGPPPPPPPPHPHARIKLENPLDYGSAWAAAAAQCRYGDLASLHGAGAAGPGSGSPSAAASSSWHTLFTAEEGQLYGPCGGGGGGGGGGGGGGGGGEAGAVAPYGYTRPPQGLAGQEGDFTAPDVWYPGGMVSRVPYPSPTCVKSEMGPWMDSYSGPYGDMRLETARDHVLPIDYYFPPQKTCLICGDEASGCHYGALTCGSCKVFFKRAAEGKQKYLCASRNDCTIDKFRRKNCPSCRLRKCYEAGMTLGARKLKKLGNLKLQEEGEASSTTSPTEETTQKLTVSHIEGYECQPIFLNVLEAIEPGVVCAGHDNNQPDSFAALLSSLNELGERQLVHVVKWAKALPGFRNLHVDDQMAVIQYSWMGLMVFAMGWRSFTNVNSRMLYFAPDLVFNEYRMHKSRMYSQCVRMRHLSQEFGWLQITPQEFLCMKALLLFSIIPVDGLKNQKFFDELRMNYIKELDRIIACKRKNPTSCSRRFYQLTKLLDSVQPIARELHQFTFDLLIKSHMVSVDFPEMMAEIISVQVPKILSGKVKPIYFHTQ
bovine Estrogen Receptor (ER), ESR1 (gene 407238), sequence (P49884 whole entry, looked up): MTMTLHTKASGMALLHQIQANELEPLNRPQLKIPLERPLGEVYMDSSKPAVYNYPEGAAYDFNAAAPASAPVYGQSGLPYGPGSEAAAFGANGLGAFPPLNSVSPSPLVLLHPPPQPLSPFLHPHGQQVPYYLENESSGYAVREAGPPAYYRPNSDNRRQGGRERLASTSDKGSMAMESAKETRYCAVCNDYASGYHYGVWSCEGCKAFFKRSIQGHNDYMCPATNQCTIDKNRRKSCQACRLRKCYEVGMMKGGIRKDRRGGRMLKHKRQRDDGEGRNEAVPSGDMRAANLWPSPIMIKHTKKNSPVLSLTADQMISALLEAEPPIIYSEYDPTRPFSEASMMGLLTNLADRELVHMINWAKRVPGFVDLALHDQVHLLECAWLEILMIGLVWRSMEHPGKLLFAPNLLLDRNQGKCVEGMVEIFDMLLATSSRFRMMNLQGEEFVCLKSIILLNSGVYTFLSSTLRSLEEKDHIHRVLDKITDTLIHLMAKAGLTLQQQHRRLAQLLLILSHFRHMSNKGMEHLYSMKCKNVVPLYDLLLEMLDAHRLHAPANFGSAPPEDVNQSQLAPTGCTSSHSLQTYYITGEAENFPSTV
Estrogen receptor (Homo sapiens) + Estrogen receptor beta (Homo sapiens), sequence (P03372 whole entry, looked up): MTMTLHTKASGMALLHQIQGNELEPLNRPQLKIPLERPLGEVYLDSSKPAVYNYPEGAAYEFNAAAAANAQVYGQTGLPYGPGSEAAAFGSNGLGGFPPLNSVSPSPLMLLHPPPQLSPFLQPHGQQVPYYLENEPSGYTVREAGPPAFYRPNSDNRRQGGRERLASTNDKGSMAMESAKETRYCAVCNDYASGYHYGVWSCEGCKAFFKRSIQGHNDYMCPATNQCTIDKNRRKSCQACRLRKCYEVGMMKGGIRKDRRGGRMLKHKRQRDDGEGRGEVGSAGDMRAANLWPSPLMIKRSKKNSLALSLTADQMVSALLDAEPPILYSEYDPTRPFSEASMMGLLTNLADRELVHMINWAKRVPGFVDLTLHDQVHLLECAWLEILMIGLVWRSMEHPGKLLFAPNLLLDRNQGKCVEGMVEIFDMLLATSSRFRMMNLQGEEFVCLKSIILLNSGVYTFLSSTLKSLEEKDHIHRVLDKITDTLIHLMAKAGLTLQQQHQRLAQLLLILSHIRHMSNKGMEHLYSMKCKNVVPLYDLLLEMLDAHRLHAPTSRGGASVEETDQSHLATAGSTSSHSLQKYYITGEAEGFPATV
Estrogen receptor (Homo sapiens) + Estrogen receptor beta (Homo sapiens), sequence (Q92731 whole entry, looked up): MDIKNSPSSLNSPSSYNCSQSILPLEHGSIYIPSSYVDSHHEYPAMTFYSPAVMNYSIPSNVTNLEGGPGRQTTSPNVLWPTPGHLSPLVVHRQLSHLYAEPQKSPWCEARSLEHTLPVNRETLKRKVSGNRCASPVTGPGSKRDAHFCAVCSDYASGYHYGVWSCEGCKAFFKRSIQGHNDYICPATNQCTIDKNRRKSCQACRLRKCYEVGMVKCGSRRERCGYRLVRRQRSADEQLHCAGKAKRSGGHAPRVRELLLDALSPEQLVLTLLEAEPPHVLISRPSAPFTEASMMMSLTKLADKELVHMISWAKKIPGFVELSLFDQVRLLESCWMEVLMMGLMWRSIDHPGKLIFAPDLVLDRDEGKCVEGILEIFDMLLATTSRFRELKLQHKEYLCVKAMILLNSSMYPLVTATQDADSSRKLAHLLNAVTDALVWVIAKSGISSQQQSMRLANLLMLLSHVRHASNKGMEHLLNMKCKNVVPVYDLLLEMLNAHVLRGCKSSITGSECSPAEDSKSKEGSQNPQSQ
Estrogen receptor (Homo sapiens), sequence (P03372 whole entry, looked up, the tested form may be a part): as the sequence (P03372 whole entry, looked up) above
rat Glycine Receptor, Strychnine-sensitive (GlyRStrySens), Glra1 (gene 25674), sequence (P07727 whole entry, looked up): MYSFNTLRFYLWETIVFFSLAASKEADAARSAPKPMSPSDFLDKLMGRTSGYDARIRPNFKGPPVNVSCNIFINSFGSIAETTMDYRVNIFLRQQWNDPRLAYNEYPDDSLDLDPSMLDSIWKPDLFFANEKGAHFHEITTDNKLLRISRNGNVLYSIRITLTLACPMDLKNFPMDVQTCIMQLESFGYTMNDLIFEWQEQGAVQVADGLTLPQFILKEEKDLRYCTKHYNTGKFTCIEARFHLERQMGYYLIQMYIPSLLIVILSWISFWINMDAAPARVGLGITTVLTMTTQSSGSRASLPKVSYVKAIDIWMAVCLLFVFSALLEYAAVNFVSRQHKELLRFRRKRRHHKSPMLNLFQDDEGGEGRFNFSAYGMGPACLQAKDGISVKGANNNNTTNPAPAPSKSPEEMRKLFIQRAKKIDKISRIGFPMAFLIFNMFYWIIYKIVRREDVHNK
human Constitutive Androstane Receptor (CAR), NR1I3 (gene 9970), sequence (Q14994 whole entry, looked up): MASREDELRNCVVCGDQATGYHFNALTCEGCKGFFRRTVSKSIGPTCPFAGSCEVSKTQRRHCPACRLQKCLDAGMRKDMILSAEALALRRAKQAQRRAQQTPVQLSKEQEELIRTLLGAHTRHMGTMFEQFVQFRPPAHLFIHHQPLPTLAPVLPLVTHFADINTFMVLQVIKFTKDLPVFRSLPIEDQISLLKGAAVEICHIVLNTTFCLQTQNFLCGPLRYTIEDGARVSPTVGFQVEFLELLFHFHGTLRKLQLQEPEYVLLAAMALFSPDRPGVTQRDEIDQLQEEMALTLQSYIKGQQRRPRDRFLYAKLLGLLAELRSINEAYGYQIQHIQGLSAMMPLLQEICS

In the case of `O=c1c(-c2ccc(O)cc2)coc2cc(O)cc(O)c12`, the compound was called inactive in test [1].

As to `COc1ccc2cc(S(=O)(=O)N[C@H](CC(=O)N[C@H](Cc3ccc(CN4[C@H](C)CCC[C@@H]4C)cc3)C(=O)N(C)C(C)C)c3ccc4c(c3)OCO4)ccc2c1`, the AC50 in [2] is 0.128 µM (active).

As to `NCc1cccc(C2CCN(C(=O)c3ccc(C#Cc4ccccc4F)o3)CC2)c1`, in [2], the result was inactive.

As to `Cc1ccc(C(C)C)cc1`, the compound was classed as inactive in test [3], in test [4] and in test [5].

As for `O=c1ccc2ccccc2o1`, the call in [4], in [5] and in [6] was inactive.

For `CC(C)(c1cc(Br)c(O)c(Br)c1)c1cc(Br)c(O)c(Br)c1`, in [3], the AC50 is 44.4 µM (active). Further, the call in test [7] was inactive.

Consider `CCO[Si](CCCNC(N)=O)(OCC)OCC`, for which the call in test [4], in [8], in [5] and in [6] was inactive.

With `CC(=O)N1CCN(c2ccc(OC[C@H]3CO[C@](Cn4ccnc4)(c4ccc(Cl)cc4Cl)O3)cc2)CC1`, the compound was classed as inactive in [9], in test [4], in [5] and in test [6]. Besides, the AC50 in [8] is 20.2 µM (active).

As for `CCN(Cc1cccc(S(=O)(=O)O)c1)c1ccc(C(=C2C=CC(=[N+](CC)Cc3cccc(S(=O)(=O)O)c3)C=C2)c2ccccc2S(=O)(=O)[O-])cc1`, in test [10], the AC50 was 16.1 µM (active). Besides, the compound was called inactive in test [4], in test [8] and in test [6].

On to `CC(C)(C)c1cc(/C=C2\SC(N)=NC2=O)cc(C(C)(C)C)c1O`, for which the compound was called inactive in test [7], in test [11], in test [4] and in test [5]. The concentration at half-maximal activity (AC50) in test [10] is 33.9 µM (active).

Take `Cc1cccc2ccccc12`: the outcome in test [3], in test [4] and in test [5] was inactive.

Take `C[C@]12CC[C@@H]3c4ccc(O)cc4CC[C@H]3[C@@H]1CCC2=O`: the call in test [7] and in [10] was inactive. The AC50 in [10] is 0.472 µM (active).
